High-throughput results: PubChem BioAssay, National Center for Advancing Translational Sciences (NCATS)
Hits are enriched below; roughly 21% of the tested compounds scored in any of these assays.
Pf growth 96h – Primary qHTS for delayed death inhibitors of the malarial parasite plastid, 96 hour incubation; Potency, µM (titrated, usually from 28.7 µM), actives largely listed as inhibitors; actives 6.9% (n = 320,000); P. falciparum luciferase reporter growth, 96 h; AID 504834, 2011
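Two-generation exposure (96 h) targets delayed-death phenotype. Reporter parasites carrying integrated firefly luciferase, in red cells at 2% hematocrit and 0.05% parasitemia final, kept at 37 C, 5% CO2; luminescence loss indicates inhibition.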
Pf growth 48h – Primary qHTS for delayed death inhibitors of the malarial parasite plastid, 48 hour incubation | P. falciparum luciferase growth in erythrocytes, 48 h | Potency, µM (doses to about 28.7 µM), usual class: inhibitors | actives 5.9% (n = 310,000) | AID 504832, 2011
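Luciferase-expressing P. falciparum in infected erythrocytes (2% hematocrit, 0.1% parasitemia final) in RPMI 1640/0.5% Albumax were exposed to compound for 48 hours at 37 C, 5% CO2; growth read as luminescence.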
Cycloheximide cs – Cycloheximide Counterscreen for Small Molecule Inhibitors of Shiga Toxin. cell reporter, cycloheximide protein synthesis inhibition counterscreen. max response, %. actives 12% (n = 300,000); in the data active = max response mostly above about 13%, no sharp cut-off; inactive = mostly below about 14%; also: read at 38.3 µM for the half of the compounds with a filed dose
Shiga toxin inh – A qHTS for Small Molecule Inhibitors of Shiga Toxin; Vero cells, Shiga toxin protein synthesis inhibition reporter; inhibition, % at 38.7 µM; actives 9.2% (n = 290,000); AID 2315, 2010; in the data active = inhibition mostly above about 28%, no sharp cut-off; inactive = mostly below about 43%
Hits are given with their value; – = inactive; ? = inconclusive; · = not tested or not shown; + = active, no number; [ ] = dose if it differs, or a comment. Unless noted, calls follow the shape of the dose curve; as a rule, active = well fitted inhibition curve with a large enough effect; inconclusive = small, poorly fitted or top-dose-only effect, or another doubt; inactive = no such curve, though single readings can be large or run the other way.

SMILES	Pf growth 96h	Pf growth 48h	Cycloheximide cs	Shiga toxin inh
Fc1cccc(F)c1CSc1nc2ccccc2[nH]1	·	–	37	111
N#Cc1c(N)sc(=S)c2c1CCN(Cc1ccccc1)C2	–	10µM	–	–
CCOc1cc(/C=N/NC(=O)COc2cccc(C)c2)ccc1OC(=O)c1cccs1	–	–	–	–
O=c1cc(/C=C/c2ccccc2)oc2ccccc12	–	?	47	107
CCOc1ccc(S(=O)(=O)N2CCCCC2)cc1NC(=O)CC1OC(=O)c2ccccc21 (stereo not given)	–	–	·	·
Cc1nn(-c2ccccc2)c(C)c1/C=N/N1CCN(c2ccccn2)CC1	?	–	–	–
COc1ccc(-c2nnc(SCC(=O)c3ccc(O)cc3O)o2)cc1	–	–	–	33
Cc1ccc(SCC(=O)c2ccc[nH]2)cc1	–	–	35	79
C[C@@H]1C(=O)O[C@@H]1[C@@H](C)CO[Si](c1ccccc1)(c1ccccc1)C(C)(C)C	·	·	–	–
Cc1cccc(-c2nc(C#N)c(N3CCC(C)CC3)o2)c1	–	–	–	–
CN(CC(=O)Nc1ccccc1Cl)C(=O)CSc1nnc(-c2ccco2)n1C	?	–	·	·
COc1ccc(NC(=O)c2ccc([N+](=O)[O-])s2)c([N+](=O)[O-])c1	?	–	–	46
CCOC(=O)c1cnc2cc(-c3ccc(Br)cc3)nn2c1C	13µM	–	22	–
CCOC(=O)C(NCCCCl)c1ccccc1 (stereo not given)	–	·	–	–
COc1ccc(NC(=S)NC(=O)c2csnn2)cc1	–	–	–	–
Cc1cccc(/C=C/c2nc3ccccc3c(=O)[nH]2)c1	–	–	29	112
Cn1cc(S(=O)(=O)NCc2ccco2)c(=O)n(C)c1=O	–	·	–	–
CCOc1ccc(C(O)c2nccn2C)cc1 (stereo not given)	·	–	42	108
CCn1cc(-c2ccccc2)c(C(=O)O)c1-c1ccc(OC)cc1	–	–	·	·
CC(=O)c1sc(NC(=O)C=C(C)C)nc1C	·	–	44	66
CC(C)C(C(=O)NCc1ccco1)N(C(=O)CNS(=O)(=O)c1ccccc1)C1CCCC1 (stereo not given)	–	?	–	–
COc1ccc(C(c2nnnn2C2CCCC2)N2CCC(C(N)=O)CC2)c(OC)c1 (stereo not given)	?	?	–	–
c1ccc(Nc2nc(-c3ccncc3)cs2)cc1	–	–	60.1	47.0
CC(C)CCNC(=S)Nc1ccc2nc3n(c(=O)c2c1)CCCCC3	?	?	–	27
CCCSCCCNC(=O)Cn1c(=O)c2cccn2c2ccccc21	?	–	–	–
SMILES	Pf growth 96h	Pf growth 48h	Cycloheximide cs	Shiga toxin inh
Cc1cnc(C(=O)Nc2ccc(F)cc2)cn1	–	–	52.9	98.6
CC1(c2ccccc2)NC(=O)N(CC(=O)N2CCN(S(=O)(=O)c3cccs3)CC2)C1=O (stereo not given)	–	–	·	·
CC(C)C[C@H]1CN=C(Nc2ccccc2)N1CC1CCCCCC1	10.4µM	?	·	·
O=S(=O)(Nn1cnnc1)c1ccc(F)cc1	–	–	–	–
COc1ccc(Nc2nc(Cl)c(C=O)s2)cc1	–	–	–	–
Oc1[nH]c2ccccc2c1N=NC(=S)N1CCOCC1	0.59µM	0.59µM	16	–
C=CCn1c(C)cc(C(=O)CSc2nc3ccccc3o2)c1C	?	–	62	110
O=C1CCC(=O)N1OCCCCOc1ccccc1	–	–	12	–
Cc1cc(C)cc(C(=O)NCCC(=O)N2CCC3(CC2)NCCc2[nH]cnc23)c1	–	–	–	–
Cc1cc(C)nc(Nc2nc3ccccc3[nH]2)n1	–	–	29	90
Cc1cccnc1NC(=S)NCCc1ccccc1	–	–	37.4	70.2
CC(NC(=O)c1ccc(OC2CCN(Cc3ccccn3)CC2)cc1)c1ccccc1 (stereo not given)	12µM	?	–	–
COc1cccc(Nc2ncnc3ccccc23)c1	·	–	31	99
OC[C@H]1O[C@@H](n2cnc3cc(Cl)c(Cl)cc32)[C@H](O)[C@H]1O	·	·	–	–
CC(=O)N1CCN(C(=O)c2cccc(NS(=O)(=O)c3ccc(Br)cc3)c2)CC1	–	?	·	·
Cc1ccc2cc(CN(CC3CCCO3)C(=S)Nc3ccccc3)c(=O)[nH]c2c1C (stereo not given)	–	10.4µM	–	–
CSc1nc(-c2ccccc2)c(C#N)c(=O)[nH]1	–	–	–	–
CN(C)CCN(C(=O)c1ccc(S(=O)(=O)N(C)CC2CCCO2)cc1)c1nc2cc3c(cc2s1)OCO3 (stereo not given)	–	–	24.9	–
CCOC(=O)C(NC(C)=O)C(OC(C)=O)c1cccc([N+](=O)[O-])c1 (stereo not given)	–	–	–	–
COc1cc(OC)cc(-c2c(-c3cccs3)c3cc(-c4ccc5cc[nH]c5c4)ccc3n2C)c1	?	10.4µM	·	·
COc1ccc(C(=O)Nc2ccccc2N2CCOCC2)cc1Br	?	?	–	–
COc1cccc(OCC(=O)Nc2c3c(nn2-c2ccccc2)CS(=O)(=O)C3)c1	–	–	–	–
CCCOc1ccc(/C(O)=C2/C(=O)C(=O)N(c3ccccn3)C2c2ccc(OC)cc2)cc1C (stereo not given)	–	–	–	–
COCC(=O)n1nc(-c2ccc(C)cc2)nc1NCc1ccc(F)cc1	–	–[5.75 µM]	12	86
N#C/C(C(=O)Oc1ccccc1)=C1\C=CC=CN1	–	–	44.0	59.9
SMILES	Pf growth 96h	Pf growth 48h	Cycloheximide cs	Shiga toxin inh
Cc1cccnc1NC(=S)Nc1ncccc1C	–	–	31.5	67.9
O=[N+]([O-])c1cc([N+](=O)[O-])c(Oc2cccnc2Br)cc1NN1CCCCC1	?	–	–	–
Cc1cc2nc3c(=O)[nH]c(=O)nc-3n(CC(O)C(O)C(O)COP(=O)(O)O)c2cc1C (stereo not given)	?	?	–	–
CCc1ccc2[nH]c3nc(SCCN4CCOCC4)nnc3c2c1	9.3µM	–	21	17
Cc1cc(C)nc(Nc2n[nH]c(-c3ccccc3Cl)n2)n1	–	–	–	–
O=C(CSc1n[nH]c(=O)[nH]c1=O)Nc1ccc2c(c1)C(=O)c1ccccc1C2=O	–	–	27.1	67.7
COc1ccc(CC(=O)N2CCCC2)c(OC)c1	–	–	–	–
Cc1cccc(C)c1OCc1cc(C(=O)N2CCN(c3ccc(F)cc3)CC2)no1	?	–	52	109
